Inconclusive results are not listed. Unmarked numbers belong to inactive results. Activity calls are given as the source filed them. Calls come from the whole dose curve.
molecular target: Progesterone receptor (Homo sapiens) (UniProt P06401); test: qHTS assay to identify small molecule agonists of the progesterone receptor (PR) signaling pathway (AID 1346784); details: PR-UAS-bla HEK293T, beta-lactamase FRET ratio, 16 h; series mostly up to 92.4 µM; activation: at the top concentration; note: nearly all actives have a fitted effect of over 30% in size
From the text: U.S. Tox21 Program National Center for Advancing Translational Sciences [NCATS] NIH Chemical Genomics Center [NCGC] U.S. Environmental Protection Agency [EPA] National Institutes of Environmental Health Sciences [NIEHS] National Toxicology Program [NTP] U.S. Food and Drug Administration [FDA] […] Endocrine disrupting chemicals (EDCs) and their interactions with steroid hormone receptors like PR causes disruption of normal endocrine function. To identify the compounds that activate PR signaling, a PR-UAS-bla GripTite cell line i.e. PR-UAS-bla HEK 293T (Invitrogen, Carlsbad, CA, USA) containing a beta-lactamase reporter gene under the control of an Upstream Activator Sequence (UAS) was used to screen Tox21 10K compound library.
Tox21 Assay Protocol Summary: PR-UAS-bla HEK 293T cells were dispensed at 3,000 cells/5 uL of assay medium containing 2% charcoal stripped FBS per well into black wall/clear-bottom 1536-well plates using a Multidrop Combi (ThermoFisher Scientific, Waltham, MA) dispenser. After the assay plates were incubated at a 37C and 5% CO2 for 6hr, 23 nL of compounds dissolved in DMSO, positive controls or DMSO only was transferred to the assay plate by a Pintool station (Kalypsys, San Diego, CA). The plates were incubated at 37C and 5% CO2 for 16hr. Then 1 uL of LiveBLAzer B/G FRET substrate was added using a BioRAPTR FRD (Flying Reagent Dispenser, Aurora Discovery, San Diego, CA). After the plates were incubated at room temperature for 2 hours, fluorescence intensity was measured by an Envision plate reader (PerkinElmer, Shelton, CT).
% is set by controls: 0 for no effect and ±100 for the full control effect; potency is the fitted concentration of half-maximal effect.

Chain of Progesterone receptor (Homo sapiens) (P06401 whole entry, looked up): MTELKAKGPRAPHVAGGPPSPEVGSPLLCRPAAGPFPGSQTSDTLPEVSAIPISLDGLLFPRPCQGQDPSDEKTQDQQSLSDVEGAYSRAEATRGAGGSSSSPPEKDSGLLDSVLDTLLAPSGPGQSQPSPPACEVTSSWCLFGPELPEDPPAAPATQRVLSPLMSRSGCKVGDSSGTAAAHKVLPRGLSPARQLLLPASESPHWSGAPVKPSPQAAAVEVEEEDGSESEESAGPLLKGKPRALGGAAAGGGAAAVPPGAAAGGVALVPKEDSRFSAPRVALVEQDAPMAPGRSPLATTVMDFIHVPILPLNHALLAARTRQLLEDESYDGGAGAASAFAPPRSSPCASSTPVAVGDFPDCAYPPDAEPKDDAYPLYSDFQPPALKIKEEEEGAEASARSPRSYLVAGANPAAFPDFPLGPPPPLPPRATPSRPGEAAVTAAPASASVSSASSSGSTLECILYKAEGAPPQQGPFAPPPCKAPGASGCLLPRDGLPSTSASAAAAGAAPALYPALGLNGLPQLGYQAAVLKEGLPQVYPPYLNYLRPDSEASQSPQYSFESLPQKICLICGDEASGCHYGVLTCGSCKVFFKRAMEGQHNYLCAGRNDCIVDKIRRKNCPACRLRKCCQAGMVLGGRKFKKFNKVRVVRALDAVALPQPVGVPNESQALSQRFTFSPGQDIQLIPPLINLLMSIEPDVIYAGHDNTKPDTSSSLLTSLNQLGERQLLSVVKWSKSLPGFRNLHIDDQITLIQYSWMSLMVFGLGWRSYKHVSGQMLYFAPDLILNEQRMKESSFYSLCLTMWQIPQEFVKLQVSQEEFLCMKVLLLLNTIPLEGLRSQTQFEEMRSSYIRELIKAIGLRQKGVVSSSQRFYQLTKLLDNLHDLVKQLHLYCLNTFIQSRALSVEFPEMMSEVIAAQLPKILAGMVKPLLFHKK

Compound | activation | Potency
O=c1cc(-c2ccccc2)oc2ccc3ccccc3c12 | 1.28% | 
O=[N+]([O-])c1ccc(Nc2ccc(Nc3ccccc3)c(S(=O)(=O)O)c2)c([N+](=O)[O-])c1 | -4.26% | 
CN(C(=O)CN(CCO)CC(=O)N(C)C(C)(C)Cc1ccccc1)C(C)(C)Cc1ccccc1 | 0.846% [at 42.5 µM] | 
CC(=O)c1ccc([N+](=O)[O-])cc1 | 2.17% | 
CC1=C(Br)C(=O)C(Br)=C/C1=C(/c1ccccc1S(=O)(=O)O)c1cc(Br)c(O)c(Br)c1C | -0.45% [at 42.5 µM] | 
O=c1[nH]ncc2ccccc12 | 3.91% | 
CN(C)CCN1C(=O)c2ccccc2N(C)c2ccccc21 | -0.797% [at 42.5 µM] | 
CC(C)Nc1cccnc1N1CCN(C(=O)c2cc3cc(NS(C)(=O)=O)ccc3[nH]2)CC1 | -0.129% [at 42.5 µM] | 
CCC(C)COC(C)=O (stereo not given) | -1.7% | 
Cc1[nH]cnc1CN1CCc2c(c3ccccc3n2C)C1=O | 0.602% [at 42.5 µM] | 
C=C(C)C(=O)OCCCCCCCCCCCCC | -0.323% | 
CCC1(CO)COCOC1 | 0.436% | 
CN1C[C@H](C(=O)N[C@]2(C)O[C@@]3(O)[C@@H]4CCCN4C(=O)[C@H](Cc4ccccc4)N3C2=O)C[C@@H]2c3cccc4[nH]cc(c34)C[C@H]21 | 2.79% [at 42.5 µM] | 
CC(C)(c1ccccc1)c1ccccc1 | 0.583% | 
CN1CCCC(CC2c3ccccc3Sc3ccccc32)C1 (stereo not given) | -1.18% [at 42.5 µM] | 
Clc1ccc(Nc2nnc(Cc3ccncc3)c3ccccc23)cc1 | 1.1% [at 42.5 µM] | 
O=C(/C=C/c1ccc(O)c(O)c1)O[C@@H]1C[C@@](OC(=O)/C=C/c2ccc(O)c(O)c2)(C(=O)O)C[C@@H](O)[C@@H]1O | -0.138% [at 42.5 µM] | 
C/C=C/C=C/C=O | 2.84% | 
CC(=O)OCCN(CCOC(C)=O)c1ccc(N=Nc2ccc([N+](=O)[O-])cc2C#N)cc1 | 2.13% | 
O=c1c(O)c(-c2ccc(O)cc2)oc2cc(O)cc(O)c12 | -0.761% | 

Compound | activation | Potency
O=C(O)CCc1nc(-c2ccccc2)c(-c2ccccc2)o1 | -3.09% [at 42.5 µM] | 
c1csc(SSc2cccs2)c1 | -12.1% | 
O=C1CCCCCCCCCCOCCCCO1 | -0.0797% | 
Cc1cscn1 | -0.267% | 
N#CCc1ccc(Cl)cc1Cl | -0.233% | 
CCOC(=O)c1ccc(I)cc1 |  | 5.5 µM (active)
CCCCN(CCN(CCCC)C(=O)N1CCOCC1)C(=O)N1CCOCC1 | -4.75% [at 42.5 µM] | 
Cc1cccc(O)c1N | 0.194% | 
C=C1c2cccc(O)c2C(O)=C2C(=O)[C@]3(O)C(O)=C(C(N)=O)C(=O)[C@@H](N(C)C)[C@@H]3[C@@H](O)[C@H]12 | -0.0554% [at 42.5 µM] | 
CC(C)=CCC/C(C)=C/CC/C(C)=C/C(=O)OCC(=O)[C@@]1(O)CC[C@H]2[C@@H]3CCC4=CC(=O)C=C[C@]4(C)[C@H]3[C@@H](O)C[C@@]21C | 13.2% [at 42.5 µM] | 
C=C(C)CCCC(C)CCO (stereo not given) | 0.807% | 
Cc1ccco1 | 1.25% | 
C=C(C)C(=O)OCCOCCOC(=O)C(=C)C | 0.0333% | 
CC(C)(O)c1ccc(CNC(=O)c2cccnc2Oc2ccc3nonc3c2)cc1 | 0.48% | 
O=C1Cc2ccccc2N1c1c(Cl)cccc1Cl | -0.881% | 
CC(=O)Oc1ccc([N+](=O)[O-])cc1CCl | 0.371% | 
C[C@@H](CN(C)C)CN1c2ccccc2Sc2ccccc21 | 0.159% [at 42.5 µM] | 
CCCCC(CC)CN (stereo not given) | -0.189% | 
CCC1CO1 (stereo not given) | 0.843% | 
CCCCCC#CC(=O)OC | 0.2% | 

— PubChem BioAssay (Tox21)
